Data as given in PubChem BioAssay (NCI).
About 79,000 compounds went through this panel and 15% of them were active in at least one assay; those are over-represented in the sample as a whole. Cut-off read from the data, not from the text of the source: active = growth inhibition above about 70%; inactive = the rest.

Assays:
[1] = NCI Yeast Anticancer Drug Screen. Data for the rad50 strain (AID 155);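 note: 0% = growth of vehicle-only cultures of the same strain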; conditions: S. cerevisiae rad50 strain growth inhibition; at 50.0 µM; hits give high values
Outline: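 Cells are treated with compound, grown, and their growth is then scored against vehicle-only cultures of the same repair-deficient yeast strain.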

[2] = NCI Yeast Anticancer Drug Screen. Data for the mec2-1 strain (AID 157); conditions: S. cerevisiae mec2-1 strain, at 50.0 µM, hits give high values
Outline: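 Readout is yeast growth inhibition, normalised to vehicle-treated controls, in the mec2-1 strain exposed to compound.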

[3] = NCI Yeast Anticancer Drug Screen. Data for the sgs1 mgt1 strain (AID 161);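 note: 0% = growth of cultures given vehicle only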; conditions: S. cerevisiae sgs1 mgt1 strain, at 50.0 µM, hits give high values
Outline: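 This yeast growth screen uses a strain with defined DNA-repair lesions; compound-treated growth is compared with vehicle-treated growth.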

[4] = NCI Yeast Anticancer Drug Screen. Data for the cln2 rad14 strain (AID 165);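 note: 0% = growth equal to vehicle treated cultures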; conditions: S. cerevisiae cln2 rad14 strain, at 50.0 µM, hits give high values
Outline: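 Relative to vehicle controls, growth inhibition of compound-treated cln2 rad14 yeast was recorded.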

[5] = NCI Yeast Anticancer Drug Screen. Data for the bub3 strain (AID 167); conditions: S. cerevisiae bub3 mutant strain, at 50.0 µM, hits give high values
Outline: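 Part of a panel of yeast mutants defective in DNA damage repair or cell cycle regulation. Each strain is grown with compound, and inhibition is calculated relative to solvent-treated cultures.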

[6] = NCI Yeast Anticancer Drug Screen. Data for the mlh1 rad18 strain (AID 175); conditions: S. cerevisiae mlh1 rad18 strain growth inhibition; at 50.0 µM; hits give high values
Outline: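 Test agents were incubated with a yeast strain of defined genotype (DNA damage repair defect). Inhibition of growth was derived by comparison with vehicle-exposed cultures.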

Measured: growth inhibition

C=C(C)C12CC3CC/C(=N/O)C(C1)C3(N1CCOCC1)C/C2=N/O (stereo unspecified)
inactive: [1] -21.6% | [2] -18.9% | [3] -16.2% | [4] -12.3% | [5] -7.15% | [6] -25.9%

CSc1ncc(CO)c(Nc2ccccc2Cl)n1
inactive: [1] 2.8% | [2] 14.4% | [3] -19.4% | [4] -14% | [5] 12.3% | [6] 1.55%

CN(C)C=NCC(O)c1ccccc1 (stereo unspecified)
inactive: [1] 13.3% | [2] 15% | [3] 0% | [4] -3% | [5] -21.2% | [6] -22.1%

NC(=S)N/N=C1/C(=O)N(c2ccccc2)C(=O)C1C(=O)Nc1ccccc1 (stereo unspecified)
inactive: [1] 46.2% | [2] 16.8% | [3] 38% | [4] 0.9% | [5] -0.25% | [6] 39.1%

CCCCCCCCn1c(C)nc2c(cnn2C)c1=O
inactive: [1] -9.6% | [2] -19.2% | [3] -6.15% | [4] 20.9% | [5] 36.1% | [6] 4.8%

O=C(NNC1CCN(Cc2ccccc2)CC1)c1ccccc1
inactive: [1] 12.5% | [2] -18% | [3] 5.35% | [4] 16.9% | [5] 2.5% | [6] 13.4%

CCOC(=O)C1=C(C)c2ccccc2OC1C(=O)O (stereo unspecified)
inactive: [1] 4.55% | [2] 11.1% | [3] 16.8% | [4] -23.4% | [5] -13.1% | [6] -10.3%

CSc1c(C#N)c(N)n2c1C(=O)N(c1ccccc1)C2=S
inactive: [1] -52.7% | [2] 25.6% | [3] -26.9% | [4] 20.1% | [5] 26.1% | [6] -4.8%

CC(=O)N(C)N=Nc1ccc(Cl)cc1
inactive: [1] 10.4% | [2] 11.7% | [3] 2.05% | [4] -17.6% | [5] 3.8% | [6] 15.9%

CCOc1nc(=O)n(CC(=O)c2ccc(Cl)s2)cc1F
inactive: [1] 4.55% | [2] 17.4% | [3] -0.8% | [4] -7.8% | [5] 21.6% | [6] 19.6%

O=C(c1ccccc1)C1(c2ccccc2)CCCCC1
inactive: [1] 19.6% | [2] 15.6% | [3] 20.1% | [4] -10.6% | [5] 0.45% | [6] 32.6%

Cc1ccc(C(C)C)cc1NC(=O)/C=C/c1ccccc1
inactive: [1] 10.2% | [2] 36% | [3] 36.6% | [4] -15.2% | [5] 23.9% | [6] 55%

O=C(CCc1cc(O)cc(O)c1)NCCc1cc(O)cc(O)c1
inactive: [1] 6.55% | [2] 5.9% | [3] 17.4% | [4] 26.4% | [5] 8.8% | [6] -46%

COc1c(NC(=O)Nc2ccc(SC)cc2)cccc1[N+](=O)[O-]
inactive: [1] 2.35% | [2] 15.6% | [3] 23.6% | [4] 5.1% | [5] 41.3% | [6] 9.65%

CC/C=C(C)/C=N\NC(=O)c1ccc[n+](C)c1
inactive: [1] 21.8% | [2] 12.6% | [3] 17.6% | [4] 23.6% | [5] -3.9% | [6] 2.55%

CC(C)(O)C1OCC(C2CCC3(C)C4=CCC5C(C)(C)C(O)CCC5(C)C4CCC23C)CC1O (stereo unspecified)
inactive: [1] 23.7% | [2] 27.6% | [3] 34.8% | [4] 42.6% | [5] 21.5% | [6] 4.75%

O=S(=O)(c1cccc(C(F)(F)F)c1)N(CCCCCN(S(=O)(=O)c1cccc(C(F)(F)F)c1)S(=O)(=O)c1cccc(C(F)(F)F)c1)S(=O)(=O)c1cccc(C(F)(F)F)c1
inactive: [1] -12.2% | [2] 2.95% | [3] 0.2% | [4] 21.3% | [5] 11.9% | [6] 10.2%

CC(=O)OC1C(=O)OC(=O)C1OC(C)=O (stereo unspecified)
inactive: [1] 9.6% | [2] 0.9% | [3] 8.1% | [4] 5.25% | [5] 6.05% | [6] -3.85%

Cc1c([N+](=O)[O-])cc(C(C)C)c(O)c1[N+](=O)[O-]
inactive: [1] 14.8% | [2] 25.3% | [3] 27.9% | [4] -6% | [5] -9.5% | [6] 66.2%

NNC(=O)CC(N)C(=O)O (stereo unspecified)
inactive: [1] 9% | [2] 4.4% | [3] -4.2% | [4] -20.7% | [5] 1.15% | [6] 2%

O=C(CCl)Nc1cc2ccccc2c2ccccc12
inactive: [1] 0.65% | [2] -23.6% | [3] -10.9% | [4] 1.6% | [5] 9.6% | [6] 8.6%

C[N+]1(C)CCCC(O)(C(=O)c2ccccc2)C1 (stereo unspecified)
inactive: [1] -5.2% | [2] -10.3% | [3] -14.3% | [4] 6.6% | [5] -2.4% | [6] 17.1%

NC1c2c(Cl)sc(Cl)c2C(=O)C1O (stereo unspecified)
inactive: [1] -0.8% | [2] 15.2% | [3] -10.2% | [4] -3.6% | [5] 4% | [6] -40.4%

Oc1ccc(Cl)c(O)c1
inactive: [1] 30.1% | [2] -0.55% | [3] -3.65% | [4] 0.9% | [5] -6% | [6] 21.7%

CC1=C(C)CN(CCC(=O)O)C(C(N)=O)C1 (stereo unspecified)
inactive: [1] -11.9% | [2] -2.3% | [3] -3.8% | [4] 17.5% | [5] 18.5% | [6] -10.1%

Cc1cc(=O)oc2cc3c(cc12)Oc1ccccc1O3
inactive: [1] -6.85% | [2] -11.2% | [3] -0.95% | [4] 3.5% | [5] 5.8% | [6] -5%

ClNc1nc(NCl)nc(NCl)n1
inactive: [1] -17.7% | [2] -25.8% | [3] -5.1% | [4] 2% | [5] -9.8% | [6] -19.1%

COc1ccccc1NC(=O)C(C#N)=C(SC)SC
inactive: [1] 2.05% | [2] -14.2% | [3] 0.1% | [4] 18.6% | [5] -22.4% | [6] -13.7%

ClCc1c(-c2ccccc2)nn(-c2ccccc2)c1CCl
inactive: [1] 8.65% | [2] 14.2% | [3] 38.5% | [4] 6.05% | [5] 57.5% | [6] 37%

CC1(C)OC(=O)C(C(N)=O)C1c1ccc(Cl)cc1 (stereo unspecified)
inactive: [1] 6.15% | [2] 0.8% | [3] -5.65% | [4] -3% | [5] -6.25% | [6] 13.8%

N#CC1=C(N)CCC(C#N)(c2ccccc2)C1 (stereo unspecified)
inactive: [1] 2.4% | [2] 2% | [3] 22.4% | [4] 14.8% | [5] 22.8% | [6] 8.2%

Clc1cnnc2nc[nH]c12
inactive: [1] -10.8% | [2] -7.4% | [3] -24.2% | [4] -28.1% | [5] -15.8% | [6] -23.2%

C=C(C)C#CC(O)(C(=O)OC1CCN(C)CC1)C(C)C (stereo unspecified)
inactive: [1] -7.95% | [2] -14% | [3] -21.1% | [4] 7.2% | [5] 20.9% | [6] -22.1%

COc1ccc2[nH]c(C(F)(F)F)cc(=O)c2c1
inactive: [1] 9.4% | [2] 11.7% | [3] 5.2% | [4] -7.95% | [5] 4.65% | [6] 14.8%

O=C(CCN1CCOCC1)c1csc2ccccc12
inactive: [1] 27.6% | [2] 36.9% | [3] 12.9% | [4] 14.9% | [5] -5.35% | [6] 17.8%

COC(=O)N1CCc2c(nc(N(C)CCO)[nH]c2=O)C1
inactive: [1] -0.55% | [2] -20.5% | [3] -47.2% | [4] -3.8% | [5] -30.1% | [6] -30.6%

COc1ccc(-c2nnc(-c3ccc(OC)cc3)nn2)cc1
inactive: [1] 1.8% | [2] 15.7% | [3] -7.1% | [4] -11.8% | [5] 4.2% | [6] -3%

CC(=O)CC(=NCC(O)CN=C(CC(C)=O)c1ccccc1)c1ccccc1.[Cu] (stereo unspecified)
inactive: [1] 10.4% | [2] 8.55% | [3] 5.9% | [4] -18.7% | [5] -11.3% | [6] 25.4%

O=S1(=O)CS/C(=N/C(=S)N(Cc2ccccc2)Cc2ccccc2)N1c1ccccc1
inactive: [1] 43% | [2] 14% | [3] 35.1% | [4] 24.8% | [5] -3.85% | [6] 29.6%

C[N+]1(C)CCCC(OC(=O)C(O)(c2ccccc2)c2ccccc2)C1 (stereo unspecified)
inactive: [1] 38% | [2] 10.1% | [3] 15.6% | [4] -18.9% | [5] 13.6% | [6] 27.7%

C#CC(C)OC(=O)Nc1ccccc1 (stereo unspecified)
inactive: [1] 28.6% | [2] -22.2% | [3] 3.4% | [4] -3.95% | [5] -7.65% | [6] -8.3%
